# Reference: the supplement of paper PMC6555819
# Columns and labels:
# Assay in all cases: PBM binding z-score (relative to random genomic background probes); higher = stronger binding; sequences stand for … in GC…GCGATTGACAGCGTAGAATGAAGG
# [1] = test system: PPARg:RXRa DBDmut IVT, anti-RXR (DBD mutation: RXRa K156A/R161A, NR concentration 270 nM, RXRa partner concentration 90 nM)
# How it was run: (§1)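 On custom Agilent 4×180K arrays, double-stranded probes with 34-nt variable regions carried direct-repeat seeds, single-nucleotide variants, half-site ablations or random human genomic background. Ligand-free nuclear receptor dimers were applied for 1 h, and binding was read with antibodies against each partner (one per run). Binding z-scores come from regression-normalized fluorescence, with the random background probes as reference.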
# [2] = test system: PPARg:RXRa IVT, anti-PPARg (NR concentration 270 nM, RXRa partner concentration 90 nM)
# How it was run: as §1
# [3] = test system: PPARg DBDmut:RXRa IVT, anti-PPARg (DBD mutation: PPARg1 K132A/R137A, NR concentration 270 nM, RXRa partner concentration 90 nM)
# How it was run: as §1
# [4] = test system: PPARg DBDmut IVT, anti-PPARg (DBD mutation: PPARg1 K132A/R137A, NR concentration 270 nM)
# How it was run: as §1
# [5] = test system: PPARg homodimer (NR concentration 180 nM)
# How it was run: as §1
# [6] = test system: PXR:RXRa (NR concentration 270 nM, RXRa partner concentration 90 nM)
# How it was run: as §1
# [7] = test system: PXR homodimer (NR concentration 270 nM)
# How it was run: as §1
# [8] = test system: RARa:RXR (NR concentration 270 nM, RXRa partner concentration 90 nM)
# How it was run: as §1
# [9] = test system: RARa homodimer (NR concentration 270 nM)
# How it was run: as §1
# [10] = test system: RARb:RXRa (NR concentration 270 nM, RXRa partner concentration 90 nM)
# How it was run: as §1
# [11] = test system: RARb homodimer (NR concentration 270 nM)
# How it was run: as §1
# [12] = test system: RARg:RXRa (NR concentration 270 nM, RXRa partner concentration 90 nM)
# How it was run: as §1
# [13] = test system: RARg homodimer (NR concentration 270 nM)
# How it was run: as §1
# [14] = test system: RXRa DBDmut IVT, anti-RXR (DBD mutation: RXRa K156A/R161A, NR concentration 90 nM)
# How it was run: as §1
# [15] = test system: RXRa homodimer (NR concentration 180 nM)
# How it was run: as §1
# [16] = test system: THRa:RXRa (NR concentration 90 nM, RXRa partner concentration 90 nM)
# How it was run: as §1
# [17] = test system: THRa homodimer (NR concentration 90 nM)
# How it was run: as §1
# [18] = test system: VDR:RXRa (NR concentration 270 nM, RXRa partner concentration 90 nM)
# How it was run: as §1
# [19] = test system: VDR homodimer (NR concentration 270 nM)
# How it was run: as §1
Sequence,PBM binding z-score [1],PBM binding z-score [2],PBM binding z-score [3],PBM binding z-score [4],PBM binding z-score [5],PBM binding z-score [6],PBM binding z-score [7],PBM binding z-score [8],PBM binding z-score [9],PBM binding z-score [10],PBM binding z-score [11],PBM binding z-score [12],PBM binding z-score [13],PBM binding z-score [14],PBM binding z-score [15],PBM binding z-score [16],PBM binding z-score [17],PBM binding z-score [18],PBM binding z-score [19]
CAAACTAGGTCTAGAGGTCAAAGTCCGCTTCCCG,3.11,4.41,0.248,0.06,3.03,5.4,2.48,5.69,0.52,3.96,4.55,5.26,4.46,1.89,5.98,3.8,1.56,4.93,4.46
CGTACAAGGTCAGAGAGGTCAGTGAATGCCGAGT,3.77,4.39,1.15,1.93,3.94,6.31,12.2,5.87,1.83,5.17,5.31,6.28,7.24,3.52,5.95,4.23,2.64,7.46,6
GCATATCGGTAATACAAGGTGAAAGTCCGATTGT,0.472,0.945,0.308,0.208,0.544,0.155,0.188,0.793,0.00157,0.541,0.774,0.308,0.268,0.112,0.446,3.07,0.911,0.0318,-0.28
ATATGTAGGTTAGCTTGGGTCATTCAGACTAGGC,6.6,5.97,1.34,1.95,1.5,2.77,0.807,2.26,0.877,1.89,2.7,2.07,1.67,0.678,1.89,4.29,1.36,2.64,1.36
CCTACTGGGCCAAGGGCATTGATCAGTCAAAGCA,2.73,3.65,-0.869,-1.53,0.181,-0.452,-0.173,-0.637,-1.18,0.896,0.581,0.0127,0.289,-1.17,-0.4,0.178,-0.634,-0.469,-0.245
TCTAGTTGGTCACGGATGTCACACACGACGGGTA,2.2,2.89,1.14,1.42,1.14,0.836,-0.124,0.724,0.648,1.88,1.57,1.43,1.91,0.683,1.15,0.409,0.417,1.18,0.656
CAAGCTAGGTCACGAAAGGTCAAAGTCGAATGAC,5.1,6.14,2.17,-0.0947,7.93,7.36,3.04,7.85,4.08,5.61,5.98,8.18,8.58,2.43,8.62,5.11,2.29,6.88,3.61
ACTATTAGTTGAGACGATGGCAACCGATAGGTTG,0.172,0.0295,0.79,1.06,0.664,-0.242,-0.102,-0.204,0.657,-0.199,-0.57,0.459,0.26,0.0509,0.0596,-0.111,-0.705,-0.293,0.236
GGAACGAGGGCATTCAAGTTGATAGCATGGCGAT,2.92,2.13,-0.155,-0.574,-0.338,2.92,0.722,0.791,-0.689,1.9,0.771,1.04,1.74,3.23,0.697,3.52,-0.291,3.02,2.77
GCTCGGACGACAAGGTCAGAGCTTTGTCCGTAGA,-0.353,-0.175,-1.38,-1.46,0.248,1.73,-0.194,2.24,-0.933,2.84,2.73,2.72,3.07,0.365,2.23,2.54,0.94,1.4,0.617
ATCGAAAGGTCGAGGTGAGTATGGAGAAAGGGAA,0.289,2.45,0.568,0.731,1.64,2.3,0.205,2.72,0.528,3.95,2.76,4.21,4.51,0.698,4.17,2.84,0.743,2.59,0.435
CCGACTGGGGCAAGGGTACCATAACGCACAGCCA,2.26,3.6,0.123,-0.113,0.601,-0.478,-0.439,-0.197,-0.395,0.933,0.569,0.349,0.692,-1.52,0.269,-0.0335,-0.368,-0.346,-0.448
CGAACTAGGTCAAGTACAGTGAATCTCCGCACGC,8.4,8.26,1.96,1.97,2.76,1.8,0.0981,2.37,0.517,4.19,3.33,4.45,5.13,2,3.13,3.03,1.56,2.02,1.45
TCTGCTAGGACAACGATGGTCAGCTAATCTGCTA,0.636,-0.317,-0.808,-0.587,-1.47,-0.66,-1.33,-0.497,-0.832,0.175,-0.669,-0.181,0.34,0.112,-0.495,0.316,-0.704,-0.784,-0.943
